Compound activity as filed in PubChem BioAssay.
TMEM16A act – TMEM16A chloride channel activators or potentiators, primary screen, cell-based, HTS | Anoctamin-1 (Mus musculus), Q8BHY3 | HEK293 TMEM16A/YFP-H148Q/I152L, iodide quench fluorescence; stronger effect = lower value | B-score at 10 µM | 0.3% of 340,000 active | AID 623877, 2012;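 active = fluorescence-ratio B-score plate-corrected deviation score at least 3 library SD below zero, with starting fluorescence score within 5 deviations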;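 also: channel opened by trigger with iodide after compound preincubation; score built on the fluorescence ratio of max minus min over baseline; more negative score means more quench and so TMEM16A activation or potentiation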
KCNK3 block – human KCNK3 channel inhibitors, primary screen, CHO cells, FluxOR thallium flux, B-score. B-score at 10 µM. FluxOR fluorescence; stronger effect = lower value. 0.84% of 340,000 active. Potassium channel subfamily K member 3 (Homo sapiens), O14649. AID 602410, 2012;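 active = B-score under library mean minus 4 SD, starting fluorescence ratio at most library mean plus 5 SD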;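 also: more negative B-score means stronger inhibition of thallium flux through KCNK3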
KCNK9 inh – KCNK9 potassium channel inhibitors, primary screen, HEK293 cells, thallium flux; 1.2% of 310,000 active; FluxOR thallium flux fluorescence; stronger effect = lower value; B-score at 10 µM; Potassium channel subfamily K member 9 (Homo sapiens), Q9NPC2;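 active = ratio B-score over 3 SD below the library mean, with starting fluorescence within 5 SD of its mean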;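 also: negative B-score means less thallium flux so channel inhibition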
Target sequence (Q9NPC2 whole entry, looked up): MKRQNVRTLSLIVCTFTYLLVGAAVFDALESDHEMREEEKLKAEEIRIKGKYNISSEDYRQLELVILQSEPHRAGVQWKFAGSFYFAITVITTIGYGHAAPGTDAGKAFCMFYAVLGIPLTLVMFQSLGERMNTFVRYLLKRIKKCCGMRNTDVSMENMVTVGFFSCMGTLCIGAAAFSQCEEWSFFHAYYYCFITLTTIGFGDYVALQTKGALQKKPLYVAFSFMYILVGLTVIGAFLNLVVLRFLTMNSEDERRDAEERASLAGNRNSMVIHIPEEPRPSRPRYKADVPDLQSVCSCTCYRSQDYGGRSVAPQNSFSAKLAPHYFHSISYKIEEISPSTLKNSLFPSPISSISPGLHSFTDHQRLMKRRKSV
Kir21 block – inhibitors of mouse Kir2.1 inward-rectifier potassium channel; Inward rectifier potassium channel 2 (Mus musculus), P35561; AID 1672, 2009; B-score at 10 µM; HEK293-Kir2.1, FluxOR thallium flux fluorescence; stronger effect = lower value; 0.85% of 310,000 active;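 active = fluorescence ratio B-score at or below minus 3 SD of library scores, with starting-brightness B-score within 2 SD, cut at about -4.2 in these data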;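 also: channel flux triggered by added potassium and thallium sulfate stimulus; B-score of peak minus minimum fluorescence over baseline after thallium stimulus; more negative B-score means stronger Kir2.1 block with less thallium influx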
TMEM16A inh – TMEM16A chloride channel inhibitors, primary screen, cell-based, HTS; Anoctamin-1 (Mus musculus), Q8BHY3; HEK293 TMEM16A/YFP iodide influx fluorescence, ionomycin; normalized B-score (activity score, 25-100; higher = stronger inhibition) at 10 µM; 1.2% of 310,000 active;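 active = ratio plate-corrected score three or more library SD toward inhibition, starting fluorescence score within five deviations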;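 also: score derived from kinetic fluorescence span divided by baseline fluorescence per well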
The depositor's hits bear a star; i = inactive; nt = no result shown. Hits are enriched below; roughly 3.5% of the tested compounds scored in any of these assays.

SMILES | TMEM16A act | KCNK3 block | KCNK9 inh | Kir21 block | TMEM16A inh
C/C(=N\NC(=O)c1ccc(-n2cnnn2)cc1)c1ccc(C)cc1 | i | i | nt | nt | nt
O=C(O)CCCN=CC1=C(O)CNC1=O | i | i | i | -3.1 | i
O=C(CSc1ccccc1)N(c1ccc(Br)cc1)c1nccs1 | i | i | i | -5.2* | i
O=C(O)C(Cc1ccccc1[N+](=O)[O-])N1C(=O)c2ccccc2C1=O (configuration not stated) | i | i | nt | nt | nt
COc1ccc2cc(C(N)=O)c(=Nc3ccc(C)cc3)oc2c1 | -7.7* | i | i | 0.82 | i
COc1cc(/C=C2/C(=O)NN(c3cccc(C)c3)C2=O)ccc1OC(=O)c1ccco1 | i | i | i | -6.1* | i
CCOc1ccc(/C=C/C(=O)OCC(=O)NCCc2ccc(OCC)c(OCC)c2)cc1OC | i | i | i | 0 | i
CCc1ccc(Nc2n[n+](-c3ccccc3)c(-c3ccc(OCc4ccccc4)cc3)s2)cc1 | i | i | i | 0.02 | 100*
O=S(=O)(c1ccc(Cl)c(Cl)c1)c1snnc1-c1ccccc1 | i | i | i | -4.2* | nt
O=C(Cc1cccs1)Nc1ccc(-c2nnc(-c3ccccc3)o2)cc1 | i | i | i | 0 | i
COc1ccc(C[C@H]2CN3C(=NC[C@@H]3Cc3ccccc3)N2C[C@H](C)NC(=O)CCC2CCCCC2)cc1 | nt | nt | i | -7.3* | nt
Cc1ccccc1Cn1ccc(NC(=O)c2cnn3c(C(F)(F)F)cc(-c4ccco4)nc23)n1 | i | i | -7.6* | -0.15 | i
COc1ccccc1NS(=O)(=O)c1cc(Cl)ccc1OC | i | i | i | -4.8* | i
CCOC(=O)c1cnn(-c2sc(C(=O)OCC)c(C)c2C(=O)OCC)c1N | i | i | i | -1.4 | 100*
O=C(N/N=C/c1sc(N2CCOCC2)nc1-c1ccccc1)c1ccccc1O | i | i | i | 1.1 | 100*
S=c1[nH]nc(COc2ccccc2)n1/N=C/c1ccc(Cl)c(Cl)c1 | nt | i | i | -1.3 | i
COc1ccc(CN(C)CC(O)COc2ccc(C(=O)c3ccccc3)cc2)c(OC)c1OC (configuration not stated) | i | i | i | -4.3* | i
CCOC(=O)C1CCN(C(=O)c2cc3cc(C)ccc3[nH]2)CC1 | i | i | i | 0.02 | i
CCOc1ccc(S(=O)(=O)NCCN2CCOCC2)c2ccccc12 | i | i | i | -1.7 | i
CCOCCCNCC(O)c1ccccc1 (configuration not stated) | i | i | i | -0.79 | i
C=C1c2ccccc2S(=O)(=O)N(Cc2ccccc2)C1COCc1ccccc1 (configuration not stated) | i | i | -6.9* | 0.53 | i
Cc1c(C)n(Cc2ccc(F)cc2)c2ccc(C(=O)NCCCN3CCOCC3)cc12 | i | i | i | -4.8* | i
CCCCNC(=O)c1ccc2c(c1)N(CC)C(=O)CS2 | i | i | i | 0.61 | i
Cc1cnc(NC(=O)c2cc3c(C)nn(-c4ccccc4)c3s2)s1 | i | i | i | -0.32 | i
CCCCn1c(N)c(N(CCOC)C(=O)CSc2nnc(-c3ccc(F)cc3)n2N)c(=O)[nH]c1=O | i | i | i | -0.73 | i
SMILES | TMEM16A act | KCNK3 block | KCNK9 inh | Kir21 block | TMEM16A inh
COc1ccccc1NC(=O)C(C)OC(=O)CCCOc1ccccc1 (configuration not stated) | i | i | i | -4.8* | i
O=C(NN1CCN(Cc2ccccc2Cl)CC1)c1ccc(Br)cc1 | i | i | i | 2.1 | i
Cc1cccc(/C(N)=N/OC(=O)Cc2ccccc2)c1 | i | i | i | 0.56 | i
Cc1occc1C(=O)N1CCN(c2ncccn2)CC1 | -50* | i | i | 1.1 | i
CC(=O)Nc1ccc(OC(=O)c2ccco2)cc1 | i | i | i | -0.61 | i
Cc1ccc(S(=O)(=O)N2CCCCC2)cc1NC(=O)Cc1cccs1 | i | i | nt | nt | nt
CCc1ccc(NC(=O)CSc2nnnn2C)cc1 | i | i | i | 1.2 | i
OC(CNCc1ccccc1F)(c1ccc(F)cc1)c1ccc(F)cc1 | i | i | -7* | -1.3 | i
O=C(NCCc1csc(-c2ccc(Cl)cc2)n1)c1ccco1 | i | i | i | -0.11 | i
COc1cc(/C=C2/C(=O)ON=C2c2ccccc2)ccc1O | i | i | i | -4.8* | i
CC(Cc1ccc(O)c(O)c1)C(C)Cc1ccc(O)c(O)c1 (configuration not stated) | nt | nt | i | -11* | 100*
Cc1ccccc1N1CCN(C(=O)c2cc(C3CC3)nn2-c2ccccc2)CC1 | i | -9* | nt | nt | nt
CCOC(=O)N1CCN(c2ccnc3cc(Cl)ccc23)CC1 | i | i | i | -0.16 | i
COC(=O)c1sc(NC(=S)NNC(=O)c2c(Br)c(C)nn2C)c(C(=O)OC)c1C | i | i | i | 0.46 | 100*
O=S(=O)(NCCc1cn2ccccc2n1)c1ccc(-c2ccccc2)cc1 | i | i | i | -4.2* | i
Cc1ccc(N/N=C(\C#N)C(N)=S)cc1C | i | i | i | 0.04 | 100*
CC(OCC(O)CN(C)CCOc1ccccc1)c1ccc(Cl)cc1 (configuration not stated) | i | i | i | -5* | i
Cc1ccc(C)c(N2CCN(C(=O)CCc3nc(-c4ccccc4C)no3)CC2)c1 | nt | -9.2* | nt | nt | nt
Cc1ccc(C2(c3ccc(C)cc3)CC2C(=O)Nc2ccc([N+](=O)[O-])cc2O)cc1 (configuration not stated) | i | i | i | 0.68 | 100*
COc1ccccc1CC(Cc1nc2ccccc2[nH]1)c1nc2ccccc2[nH]1 (configuration not stated) | i | i | i | 0.81 | i
COc1ccccc1CNCC(O)(c1ccc(Cl)cc1)c1ccc(Cl)cc1 | i | i | i | -3.2 | i
O=C(O)CN=CC1=C(O)CC(c2ccccc2)CC1=O (configuration not stated) | i | i | i | -0.2 | i
Cc1cc(CN(C)C)c(O)c(C2(C)CCCCC2)c1 | i | i | i | -2 | i
